Sampled rows, rich in hits. Any-hit rate of the full collection: about 19%.
HT1080 IDH1KD tx = qHTS for induction of synthetic lethality in tumor cells producing 2HG: qHTS for the HT-1080-IDH1KD cell line | Potency, µM (titrated, usually from 46.1 µM), for the others: at the highest dose activity, negative = toxicity, usual class: cytotoxic | actives 2% (n = 360,000) | HT-1080 IDH1 knockdown viability, ATP luminescence, 48 h | AID 686971, 2013;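 also: potency is read from the fitted curve at half-maximal effect; 0% = DMSO wells and -100% = cell-free medium wells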
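Viability of IDH1-knockdown HT-1080 fibrosarcoma cells was assessed by CellTiter-Glo after 48 h at 37 °C with titrated compound; concentration-effect curves were classified by fit quality and response size.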
DT40 TDP1 CPT = qHTS for Inhibitors of human tyrosyl-DNA phosphodiesterase 1 (TDP1): qHTS in cells in presence of CPT; chicken DT40 Tdp1-/-;hTDP1 cells + 20 nM CPT, ATP luminescence, 48 h; Potency, µM (top dose mostly 46.2 µM), without a hit: at the highest dose activity change, negative = growth inhibition, most hits filed as inhibitors; actives 12% (n = 420,000); AID 686979, 2013; also: potency is read from the fitted curve at half-maximal effect; nearly all actives have a fitted effect of over 55% in size
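Chicken DT40 Tdp1-/- cells complemented with human TDP1, 400 cells/well, exposed to compounds plus 20 nM camptothecin for at least 48 h at 37 C; viability read as ATP content by CellTiter-Glo luminescence.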
IL-1B inflam inh = qHTS for Inhibitors of Inflammasome Signaling: IL-1-beta AlphaLISA Primary Screen; THP-1 LPS/ATP IL-1B secretion, AlphaLISA, 16 h; stronger effect = lower value; activity change, % at 57.5 µM; actives 4.7% (n = 360,000); AID 743279, 2014; in the data active = activity change below about -50%; inconclusive = mostly about -30% to -49%
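THP-1 cells pretreated 1 hr with compounds (up to 57.5 uM final), then stimulated with LPS (250 ng/mL final) plus ATP (1.25 mM final); secreted IL-1B measured by AlphaLISA after 16 hr, decreased signal indicating inhibition.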
HT1080NT lethal = qHTS for induction of synthetic lethality in tumor cells producing 2HG: qHTS for the HT-1080-NT fibrosarcoma cell line. HT-1080-NT fibrosarcoma viability, CellTiter-Glo ATP luminescence, 48 h. Potency, µM (titrated, usually from 46.1 µM), for the others: at the highest dose activity, negative = less viability, actives largely listed as cytotoxic. actives 1.6% (n = 360,000);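 also: NT is the 2HG producing partner of a matched IDH1 knockdown line; potency is read from the fitted curve at half-maximal effect; 0% = DMSO-treated cells and -100% = media-only wells without cells; nearly all actives have a fitted effect of over 55% in size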
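Fibrosarcoma NT cells, 750 per well in 5% FBS RPMI, were exposed to compound for 48 hours. Viability: CellTiter-Glo luminescence.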
DT40 TDP1 no CPT = qHTS for Inhibitors of human tyrosyl-DNA phosphodiesterase 1 (TDP1): qHTS in cells in absence of CPT. DT40 Tdp1-/- hTDP1 cells, no CPT, ATP luminescence, 48 h. Potency, µM (titrated, usually from 46.2 µM), inactives show top-dose activity change, negative = growth inhibition, actives largely listed as inhibitors. actives 15% (n = 420,000). AID 686978, 2013; also: potency is read from the fitted curve at half-maximal effect; nearly all actives have a fitted effect of over 55% in size
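Chicken DT40 Tdp1-/- cells stably complemented with human TDP1 were seeded at 400 cells/well with DMSO in place of 20 nM camptothecin. After compound pinning, cells grew at least 48 hr at 37 °C; viability read by CellTiter-Glo luminescence.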
* hit, by the source's call; ? = inconclusive; nt = no result shown; [ ] = another dose, or the depositor's remark. Unless noted, calls follow the shape of the dose curve; as a rule, active = well fitted curve in the direction sought with a large enough effect; inconclusive = small, poorly fitted or top-dose-only effect, or another doubt; inactive = no such curve, though single readings can be large; an effect the other way counts as inactive or inconclusive. Unless noted, % is scaled to controls: 0 for no effect and ±100 for the full control effect.

SMILES	HT1080 IDH1KD tx	DT40 TDP1 CPT	IL-1B inflam inh	HT1080NT lethal	DT40 TDP1 no CPT
OCCNCc1cc(Br)ccc1OCc1ccc(Cl)cc1Cl	?	18µM*	?	23µM*	9.2µM*
CCOc1ccc(NC(=O)CN(C)C(=O)CCNC(=O)c2ccc(Br)cc2)cc1OCC	0%	-9%	-8	1%	-19%
Cc1cc(C)c(S(=O)(=O)Nc2cc(Cl)c3oc4c(c3c2)C(=O)CCC4)cc1C	nt	-14%	nt	nt	-11%
O=C(CN1CCN(c2ccccc2F)CC1)Nc1ccccc1F	19%	?	12	9%	-5%
CC(=O)Nc1ccc(Nc2nc(-c3c(C)nc4ccccn34)cs2)cc1	2.9µM*	1µM*	?	?	0.82µM*
COc1cccc(/C=N\NC(=O)c2ccc(Cn3cc(Br)c([N+](=O)[O-])n3)o2)c1O	?	?	167	?	3.3µM*
O=C(NCC(=O)N1CCN(S(=O)(=O)c2cccs2)CC1)c1ccc(Cl)cc1	-11%	5%	22	-11%	-7%
COc1cc(CN2CCCCC2C(=O)Nc2ccc(Oc3ccccc3)nc2)ccc1O (stereo unspecified)	5%	?	13	-1%	?
CC1(C(=O)Nc2ccc3nc[nH]c3c2)CCN1C(=O)Cc1ccc(-c2ccccc2)cc1 (stereo unspecified)	-26%	?	24	-16%	16µM*
Cc1occc1C(=O)NNC(=S)Nc1ccccc1	8%	1%	-1	17%	-13%
CCOC(=O)N1CCC2(CC1)OC(=O)C(C)=C2C(=O)NCc1ccc(C)cc1	nt	-29%	nt	nt	-21%
CCOc1ccc(N(CC(=O)NCCc2ccccc2)C(=O)c2csnn2)cc1	0%	-17%	-3	9%	1%
Cc1[nH]c2ccccc2c1NC(=O)CN1CCN(c2cccc(C(F)(F)F)c2)CC1	?	?	8	18µM*	?
COc1cc(C(=O)NC(c2ccccc2)c2ccccc2)cc(Cl)c1OC	7%	-4%	0	7%	-23%
COc1ccccc1NC(=O)c1sc2nc3c(cc2c1N)CN(Cc1ccccc1)CC3	nt	15µM*	nt	nt	?
CCCc1cc(=O)oc2cc(C)cc(OC(C)C(=O)NCc3ccncc3)c12 (stereo unspecified)	-16%	-19%	21	-3%	6%
Cc1ccccc1N1C(=O)CC(c2c[nH]c3ccccc23)C1=O (stereo unspecified)	-11%	-7%	0	-7%	-14%
COc1ccc(NC(=O)N2CCC3(CC2)CCN(S(=O)(=O)c2ccccc2)CC3)cc1	nt	-8%	nt	nt	?
COc1ccc(C(C(=O)NC2CCCC2)N(C(=O)c2snc(-c3ccc(F)cc3)c2N)c2ccccc2)cc1 (stereo unspecified)	0%	15µM*	14	5%	21µM*
CC(=O)Nc1ccc(NC(=O)Cc2ccc(S(=O)(=O)N3CCCCC3)s2)cc1	0%	?	24	-2%	?
C[C@H]1C[C@H]2[C@@H]3CCC4=CC(=O)C=C[C@]4(C)[C@@]3(F)[C@@H](O)C[C@]2(C)[C@@]1(O)C(=O)CO	22%	-11%	-59*	?	-11%
